These results are taken from PubChem BioAssay AID2073 (Sanford-Burnham Center for Chemical Genomics, 2009).

The campaign covered roughly 290,000 compounds. About 570 (0.2%) were called active. Inconclusive results (about 1%) are left out. The sample holds actives, similar compounds and a random draw of the others, so the mix is not that of the screen. Cut-off read from the data, not from the text of the source: active = inhibition mostly above about 51% (no sharp cut-off); inconclusive = no clear call, values can overlap the other calls; inactive = mostly below about 53%.

What is called inhibition is the change of the read-out against control, counted positive when it falls.

In the test the target is Voltage-dependent N-type calcium channel subunit alpha-1B (Homo sapiens) (UniProt Q00975). Description: inhibitors of Mint1-CaV2.2 protein interaction, biochemical, HTRF (AID 2073). The note with it: at 20 µM, stronger effect = higher value.
Where [1] appears, read: measured here: average of repeat tests.

Voltage-dependent N-type calcium channel subunit alpha-1B (Homo sapiens), sequence (Q00975 whole entry, looked up): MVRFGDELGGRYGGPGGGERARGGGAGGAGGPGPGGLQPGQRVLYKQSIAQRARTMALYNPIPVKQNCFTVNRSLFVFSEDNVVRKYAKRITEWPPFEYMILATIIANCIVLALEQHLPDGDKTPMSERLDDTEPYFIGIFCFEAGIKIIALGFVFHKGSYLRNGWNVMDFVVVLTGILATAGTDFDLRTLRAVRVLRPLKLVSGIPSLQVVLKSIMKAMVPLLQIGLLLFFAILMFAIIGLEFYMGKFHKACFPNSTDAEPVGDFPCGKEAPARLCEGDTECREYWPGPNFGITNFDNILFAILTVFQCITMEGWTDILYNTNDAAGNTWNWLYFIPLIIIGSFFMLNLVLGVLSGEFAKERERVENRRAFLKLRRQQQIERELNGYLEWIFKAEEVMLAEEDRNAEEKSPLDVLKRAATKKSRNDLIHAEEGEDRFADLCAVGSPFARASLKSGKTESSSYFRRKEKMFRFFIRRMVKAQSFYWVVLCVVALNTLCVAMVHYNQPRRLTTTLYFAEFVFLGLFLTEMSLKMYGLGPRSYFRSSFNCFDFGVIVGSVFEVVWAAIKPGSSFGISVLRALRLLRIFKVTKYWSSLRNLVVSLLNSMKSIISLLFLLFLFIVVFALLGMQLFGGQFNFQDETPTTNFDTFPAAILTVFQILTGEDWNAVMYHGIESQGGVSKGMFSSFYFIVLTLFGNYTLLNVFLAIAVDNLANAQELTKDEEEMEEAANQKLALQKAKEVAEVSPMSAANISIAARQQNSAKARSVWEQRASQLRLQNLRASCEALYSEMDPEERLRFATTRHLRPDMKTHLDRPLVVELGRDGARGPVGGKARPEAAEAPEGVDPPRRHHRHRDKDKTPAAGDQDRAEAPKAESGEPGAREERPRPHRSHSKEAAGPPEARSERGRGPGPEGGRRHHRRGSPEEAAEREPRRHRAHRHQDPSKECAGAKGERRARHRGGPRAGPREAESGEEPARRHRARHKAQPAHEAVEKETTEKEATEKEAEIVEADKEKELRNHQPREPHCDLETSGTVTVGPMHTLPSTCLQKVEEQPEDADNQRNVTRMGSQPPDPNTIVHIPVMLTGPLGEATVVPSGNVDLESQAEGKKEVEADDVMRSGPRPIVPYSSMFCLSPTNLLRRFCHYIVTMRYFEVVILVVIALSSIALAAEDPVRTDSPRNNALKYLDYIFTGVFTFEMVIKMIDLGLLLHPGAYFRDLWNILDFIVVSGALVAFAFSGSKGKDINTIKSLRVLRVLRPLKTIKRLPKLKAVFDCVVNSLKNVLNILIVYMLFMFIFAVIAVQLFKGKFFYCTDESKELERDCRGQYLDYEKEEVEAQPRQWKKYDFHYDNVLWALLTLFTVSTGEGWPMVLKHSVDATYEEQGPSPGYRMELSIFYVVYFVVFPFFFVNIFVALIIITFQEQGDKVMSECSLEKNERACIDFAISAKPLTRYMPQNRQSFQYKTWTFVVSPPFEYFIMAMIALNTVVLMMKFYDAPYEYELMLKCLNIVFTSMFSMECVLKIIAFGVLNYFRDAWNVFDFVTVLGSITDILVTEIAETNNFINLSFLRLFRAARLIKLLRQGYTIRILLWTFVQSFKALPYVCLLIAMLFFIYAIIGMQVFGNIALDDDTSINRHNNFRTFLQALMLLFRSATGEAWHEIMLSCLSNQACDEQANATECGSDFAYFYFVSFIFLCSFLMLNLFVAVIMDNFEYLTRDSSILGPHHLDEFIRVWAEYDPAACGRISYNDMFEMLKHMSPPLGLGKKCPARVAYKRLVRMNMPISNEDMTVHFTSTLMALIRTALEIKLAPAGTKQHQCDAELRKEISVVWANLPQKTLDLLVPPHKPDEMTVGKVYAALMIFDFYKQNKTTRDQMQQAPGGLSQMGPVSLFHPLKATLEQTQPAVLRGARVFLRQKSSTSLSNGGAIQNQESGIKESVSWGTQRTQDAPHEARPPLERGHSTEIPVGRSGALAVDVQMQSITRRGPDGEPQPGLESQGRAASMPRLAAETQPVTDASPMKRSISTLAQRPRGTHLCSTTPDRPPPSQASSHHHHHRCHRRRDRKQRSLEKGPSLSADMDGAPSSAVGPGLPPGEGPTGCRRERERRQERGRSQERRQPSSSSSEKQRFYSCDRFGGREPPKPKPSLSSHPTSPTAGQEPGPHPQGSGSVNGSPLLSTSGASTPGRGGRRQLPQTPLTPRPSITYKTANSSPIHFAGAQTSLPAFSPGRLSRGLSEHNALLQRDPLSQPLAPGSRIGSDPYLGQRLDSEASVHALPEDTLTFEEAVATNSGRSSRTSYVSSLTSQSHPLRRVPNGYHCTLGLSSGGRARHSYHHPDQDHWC

Take `COC(=O)C1=C(C(=O)OC)[C@@H]2N(C)c3ccc(OC)cc3[C@@]23C[C@@H](C(=O)OC)N(C(=O)c2ccc(Br)cc2)C3=N1`: the inhibition was 6.3% (inactive).
With `Cn1c(=O)c2c(-c3ccc(C(C)(C)C)cc3)n(CC3CCCO3)cc2n(C)c1=O` (stereo not drawn), the inhibition was 8.1% (inactive).
Take `O=C(Cn1c(=O)sc2ccccc21)Nc1ccc(S(=O)(=O)N2CCCCC2)cc1`: the inhibition was 18% (inactive).
The same measure, in the same setting: the result for `Cc1c(CC(=O)NCC(=O)NCC(=O)O)c(=O)oc2cc3c(cc12)CCC(C)(C)O3` reads 16.3% (inactive); that for `O=C(Nc1ccc(S(=O)(=O)Nc2nccs2)cc1)c1cccc(N2C(=O)c3ccccc3C2=O)c1`, 49.1% (inactive); that for `COc1ccc(-c2cc(C(F)(F)F)c(C#N)c(SCC(=O)O)n2)cc1`, 22% (inactive).
Turning to `CNC(=S)N(CCc1ccccc1)Cc1cc2cc(OC)c(OC)cc2[nH]c1=O`, the inhibition is 65.8% (active).
For `COc1ccccc1N1CCN(C(=O)c2ccc3nc(-c4ccco4)c(-c4ccco4)nc3c2)CC1`, the inhibition was 70% (active).
Turning to `COc1cc(C2c3c([nH]c(=O)[nH]c3=O)Nc3ccc4ccccc4c32)ccc1O` (stereo not drawn), the inhibition was -1.1% (inactive).
Take `COc1ccc2oc(=Nc3ccccc3)c(-c3nc4ccccc4[nH]3)cc2c1`: the inhibition is 37.9% (inactive).
As for `COc1ccc(N2C(=O)N(Cc3cccc(F)c3)c3ccccc3S2(=O)=O)cc1`, the inhibition was 55.6% (active).
On to `Cc1nc2ccc(NC(=O)N3CCCCC3)cc2nc1C`, for which the inhibition is 40.3% (inactive).
Regarding `Cc1ccc(C)c(S(=O)(=O)NCc2ccc(C(=O)N3CCOCC3)cc2)c1`, the inhibition is -3.9% (inactive).
On the same count and under the same terms, the result for `O=C(CSc1nc2c(c(=O)n1-c1ccc(Cl)cc1)SCC2)NCC1CCCO1` (stereo not drawn) reads -0.5% (inactive); that for `O=C(/C=C/c1ccc2c(c1)OCO2)Nc1nc(-c2ccc(F)cc2F)cs1`, 9.1% (inactive); that for `O=C(N/N=C/c1cccc([N+](=O)[O-])c1)c1cc(-c2ccc3c(c2)OCO3)n[nH]1`, 3.3% (inactive).
Take `O=C(c1ccc(COc2ccc(F)cc2)o1)n1cc(Br)cn1`: the inhibition is 8% (inactive).
As for `CCN(CC)C(=O)C(=O)Nc1ccc(OC)c(Cl)c1`, the inhibition is 1.5% (inactive).
As for `CC1CCN(C(=O)CCc2ccc(S(=O)(=O)NC(C)C)cc2)CC1`, the inhibition is 28.5% (inactive).
Still for that read-out and setting: next, `O=C(/C=C/c1ccc2c(c1)OCO2)Nc1nc(-c2ccccc2)cs1`: 26% (inactive); `Cc1cc(=O)c2ccc(Cl)cc2[nH]1`: 0.7% (inactive); `CCCCOC(=O)/C(=C/C=C/c1ccccc1)NC(=O)c1ccccc1`: 7.4% (inactive).
As for `Cc1ncoc1C(=O)Nc1ncc([N+](=O)[O-])s1`, the inhibition was 68% (active).
Turning to `CN(CCN1CCc2ccccc2C1)Cc1nc(-c2ccc3c(c2)OCO3)no1`, the inhibition is 2.5% (inactive).
For `CCOC(=O)c1[nH]c2ccccc2c1CCCN1C(=O)c2ccccc2C1=O`, the inhibition was -6.7% (inactive).
On to `Cc1nn(CC(=O)NCC2CCCO2)c(C)c1[N+](=O)[O-]` (stereo not drawn), for which the inhibition was 5.2% (inactive).
As for `FC(F)(F)c1ccccc1NC1=NCCC1`, the inhibition was 0.7% (inactive).
On to `COc1ccc(C(=O)N2CCCC(CO)(Cc3ccccc3C)C2)o1` (stereo not drawn), for which the inhibition was 2.1% (inactive).
The same measure, in the same setting: the result for `CSc1ccccc1OCc1cc(C(=O)NCc2cnc(C)cn2)no1` reads 5.6% (inactive); that for `O=C(Nc1ccc(S(=O)(=O)Nc2nccs2)cc1)c1ccc(N2C(=O)c3ccccc3C2=O)cc1`, 58.8% (active); that for `COC(=O)C1=C(C)NC(C)=C(C(=O)OC)C1c1cc2cc(C)ccc2[nH]c1=O`, 17.4% (inactive).
On to `CCCCNc1nc2ccccc2nc1Cl`, for which the inhibition is 4.6% (inactive).
On to `COc1cc(OC)c(NC(=O)c2ccc3c(SCC(=O)O)c4c(nc3c2)CCCC4)cc1Cl`, for which the inhibition is 44.9% (inactive).
Take `CNC(=O)COC(=O)c1cc(-c2ccco2)nc2ccccc12`: the inhibition was 66.4% (active).
The same measure, in the same setting: the result for `O=[N+]([O-])c1ccc(-c2cnc3ccccc3n2)cc1` reads 6.2% (inactive).
On the same count and under the same terms, next, `Cc1ccc2[nH]c(=O)c(CNC(C)C)cc2c1`: 15.1% (inactive).
Still for that read-out and setting: next, `CC(/C=N/NC(=O)c1cc(-c2ccncc2)nc2ccccc12)=C\c1ccco1`: 43.6% (inactive); `COc1ccc(CCNC(=O)CCN2C(=O)[C@@H]3Cc4ccccc4CN3C2=O)cc1`: -3.7% (inactive).
Take `COc1ccc(N2CSC3=C(C#N)C(c4ccc(OC)c(OC)c4)CC(=O)N3C2)c(OC)c1` (stereo not drawn): the inhibition was 91.4% (active).
As to `CN(C)S(=O)(=O)c1cccc(NC(=O)c2ccncc2)c1`, the inhibition was 8.6% (inactive).
On the same count and under the same terms, next, `COc1ccccc1N1CSC2=C(C#N)C(c3ccc(SC)cc3)CC(=O)N2C1` (stereo not drawn): 81.5% (active); `CCn1c(=O)c(=O)[nH]c2cc(C(=O)Nc3ccc(S(=O)(=O)N4CCCC4)cc3)ccc21`: 19.2% (inactive); `COCCn1c(SCC(=O)Nc2ccc(F)cc2)nc2ccccc2c1=O`: 6.9% (inactive).
For the compound `CCc1ccc(C2CC(=O)N3CN(c4ccccc4)CSC3=C2C#N)cc1` (stereo not drawn), the inhibition was 88% (inactive). Also, the inhibition under setting [1] is 42.4%.
On to `Cc1oc(-c2ccc3c(c2)OCCO3)cc1C(=O)NC(CCC(=O)O)C(=O)O` (stereo not drawn), for which the inhibition is 20.1% (inactive).
Same read-out and setting: the result for `O=C(O)c1ccc(/C=C/c2nc3sc4c(c3c(=O)[nH]2)CCC4)cc1` reads 40.5% (inactive).
The same measure, in the same setting: the result for `CCOC(=O)c1cc2c(=O)n3ccccc3nc2n(Cc2ccco2)c1=NC(=O)c1ccc(OC)cc1OC` reads 66.1% (active).
Consider `Cc1ccc2c(c1C)NC(C(=O)O)C1CC=CC21` (stereo not drawn), for which the inhibition is 42.8% (inactive).
`CC1(C)Cc2nc3sc(C(=O)NCCCO)c(N)c3cc2CS1`: the inhibition was 30.6% (inactive).
Still for that read-out and setting: the result for `COc1ccc(OC)c(NC(=O)CCC(=O)N(Cc2ccc(OC)c(OC)c2)c2nccs2)c1` reads 0.5% (inactive).
Turning to `Cn1c(N)c(C(=O)COC(=O)c2cc(-c3ccco3)nc3ccccc23)c(=O)n(Cc2ccccc2)c1=O`, the inhibition was 58.1% (active).
Consider `COc1ccc(OC)c(Nc2nc(=O)c3cccnc3s2)c1`, for which the inhibition was 81.8% (active).
In the case of `O=C(N/N=C/c1ccc([N+](=O)[O-])o1)c1cn(-c2ccccc2)nc1-c1ccccc1`, the inhibition was 60.4% (inactive). In addition, the inhibition under setting [1] came out at 2.1%.
`COc1ccc(C(NC(=O)CC(C)C)c2c(O)ccc3ccccc23)cc1` (stereo not drawn): the inhibition is 15.2% (inactive).
With `COc1ccc(/C=C2\SC(=N)N(c3nccs3)C2=O)cc1OC`, the inhibition was 20.5% (inactive).
As for `Fc1ccc(N=Cc2ccc[nH]2)cc1`, the inhibition is -9.3% (inactive).
On to `COc1ccc(NC(=S)Nc2cccc3cnccc23)cc1`, for which the inhibition was 77.7% (active).
On the same count and under the same terms, the result for `CCOC(=O)c1ccc(N2C(=O)c3n[nH]c(-c4ccco4)c3C2c2cccc([N+](=O)[O-])c2)cc1` (stereo not drawn) reads 27.2% (inactive); that for `CNC(=O)CCn1nc(-c2ccc(C)cc2)c2ccccc2c1=O`, -2.1% (inactive).
Turning to `Cc1ccc(N2C(=O)c3ccc(C(=O)O)cc3C2=O)cc1C`, the inhibition is -1.3% (inactive).
Consider `N#CC1=C(N)Nc2ncnn2C1c1ccc([N+](=O)[O-])cc1` (stereo not drawn), for which the inhibition was -11.4% (inactive).
For the compound `COc1ccc(C(=O)Nc2ccc(Cl)cc2C(=O)NCCO)cc1`, the inhibition was -1.8% (inactive).
Same read-out and setting: the result for `O=c1cc(/N=C/c2coc3c(ccc4ccccc43)c2=O)[nH]c(=S)[nH]1` reads 52.9% (active).
Same read-out and setting: the result for `COCCNC(=O)/C(C#N)=C/c1ccc(OCc2ccccc2)cc1` reads -5.6% (inactive).
Regarding `COc1ccc(CNC(=O)Cn2nc([N+](=O)[O-])c(Br)c2C)cc1`, the inhibition is 2.9% (inactive).
With `Cc1c(CCC(=O)O)c(=O)oc2cc(OCc3cccc(F)c3)ccc12`, the inhibition is 16.2% (inactive).
As to `COc1cc(/C=C/c2ccc3cccc(O)c3n2)cc(OC)c1OC`, the inhibition is 24.9% (inactive).
On to `COc1cccc(NC(=O)c2ccco2)c1`, for which the inhibition was 3.2% (inactive).
As to `Cc1ccc(NC(=O)CN2C(=O)S/C(=C/c3ccc(-c4cccc(C(=O)O)c4)o3)C2=O)cc1`, the inhibition was 62.3% (active).
`CC1=Nc2nc(N3CCCCC3)c(C#N)c3c4c(nc(c23)N1)N(c1ccc(C(C)C)cc1)C(=O)C4`: the inhibition is 54.8% (active).
Still for that read-out and setting: the result for `O=C(NCCCN1CCOCC1)c1sc2cc(F)ccc2c1Cl` reads -0.7% (inactive); that for `O=C(O)c1ccc(Cl)c2c1C1C=CCC1C(c1ccccn1)N2` (stereo not drawn), 23.7% (inactive); that for `CCn1c(SCC(=O)N2CCC(C)CC2)nc2c1c(=O)n(C)c(=O)n2C`, 2.5% (inactive).
Regarding `COCCCNC(=O)c1cccn2c(=O)c3cc4ccccc4cc3nc12`, the inhibition was -3.3% (inactive).
In the case of `O=C(Nc1cccc(S(=O)(=O)NC2=NCCC2)c1)c1cc(-c2ccco2)nc2ccccc12`, the inhibition is 61.9% (active).
The same measure, in the same setting: the result for `Cc1cc([N+](=O)[O-])c2c(c1C)C1C=CCC1C(c1ccccn1)N2` (stereo not drawn) reads 42.9% (inactive).
Consider `Cc1ccc(-n2nnnc2SCc2nc3sc(C)c(C)c3c(=O)[nH]2)cc1`, for which the inhibition was 12% (inactive).
Take `COc1cc(C2CC(=O)Nc3n[nH]c(-c4ccccc4)c32)cc(OC)c1OC` (stereo not drawn): the inhibition is 8.3% (inactive).
As to `O=P(c1ccccc1)(c1ccccc1)C(O)c1ccco1` (stereo not drawn), the inhibition is -0.2% (inactive).
With `O=C(NN1C(=O)C2C(C1=O)C1C=CC2C12CC2)c1ccncc1` (stereo not drawn), the inhibition is 6% (inactive).
For the compound `O=C(NCc1ccc(Cl)cc1)c1nccnc1CO`, the inhibition is 11.8% (inactive).
For `CCC(C)(C)n1nnnc1C(c1cc2ccc(OC)cc2[nH]c1=O)N1CCc2ccccc2C1` (stereo not drawn), the inhibition is 56.9% (active).
For the compound `Cc1ccc(C)c(N2CCN(C(=O)CCn3c(=S)[nH]c4cc5c(cc4c3=O)OCO5)CC2)c1`, the inhibition is 4.3% (inactive).
For `COc1ccc(-c2noc(N3CCC(C(=O)Nc4ccccc4Cl)CC3)n2)cc1`, the inhibition was 1.9% (inactive).
As for `CCOC(=O)N1CCN(c2ccccc2OC)CC1`, the inhibition was -13.4% (inactive).
Same read-out and setting: next, `CC(C)CC(=O)N1CC(C)N(C(=O)CC(C)C)CC1C` (stereo not drawn): 4.2% (inactive); `CN1/C(=C/C(=O)C2CC2)C(C)(C)c2ccccc21`: 3.3% (inactive).
Consider `CC(=O)N1CCN(C(=O)c2ccc3c(c2)OCCO3)CC1`, for which the inhibition was 16.6% (inactive).
Regarding `O=C1NC(=O)/C(=C/c2ccc(N3CCOCC3)o2)N1`, the inhibition was 52.2% (inactive). Further, under setting [1], the inhibition is 3.9%.
Take `c1ccc2c(c1)nc(NCCN1CCOCC1)c1nncn12`: the inhibition is 6.6% (inactive).
`Cc1ccc(-c2nc(CN(C)C3CCOC3)c(C)o2)s1` (stereo not drawn): the inhibition is 7.1% (inactive).
Consider `CC(=O)Nc1ccc(OCCOc2ccc(/C=C3\C(=N)N4N=C(C)SC4=NC3=O)cc2)cc1`, for which the inhibition is 24.7% (inactive).
For `COc1ccc(C(=O)/C=C/C(=O)N(CC(=O)NC2CCCCC2)Cc2ccc(F)cc2)c(O)c1`, the inhibition was 37.7% (inactive).
Take `COc1cc(C(=O)N/N=C/c2sc(N3CCOCC3)nc2-c2ccccc2)cc(OC)c1OC`: the inhibition is 4.4% (inactive).
Still for that read-out and setting: the result for `CCc1cc2c(=O)c(-c3nc4ccccc4[nH]3)coc2c(CN2CCCCC2)c1O` reads 9.7% (inactive).
